Compounds without any hit were thinned out: in the full panel of roughly 83,000, 20% have a hit.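 Single-dose data. Exposure time 48 hours. Values below 10 considered active.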 Values without a mark were called inactive. The source made the active and inactive calls.
What was measured:
Experiment in all cases: NCI-60 one-dose screen, 48 h (100 = growth as untreated, 0 = no growth, -100 = all killed)
Details in all cases: 10 µM unless noted
[1] = system: T-47D breast
[2] = system: BT-549 breast
[3] = system: MDA-MB-435 melanoma
[4] = system: SW-620 colon
[5] = system: MCF7 breast
[6] = system: HCT-116 colon
[7] = system: HCC-2998 colon
[8] = system: KM12 colon

Compound | growth [1] | growth [2] | growth [3] | growth [4] | growth [5] | growth [6] | growth [7] | growth [8]
COc1cc2nc(Cc3ccc(C)cc3)[nH]c(=O)c2cc1OC | 107% | 229% | 119% | 101% | 104% | 117% | 106% | 109%
CC[C@@]12C=CCN3CC[C@]4(c5cc(NC(=O)COc6cc(OCC(=O)Nc7cc8c(cc7OC)N(C)[C@H]7[C@@](O)(C(=O)OC)[C@H](OC(C)=O)[C@]9(CC)C=CCN%10CC[C@]87[C@@H]%109)cc7oc(-c8ccccc8)cc(=O)c67)c(OC)cc5N(C)[C@@H]4[C@](O)(C(=O)OC)[C@H]1OC(C)=O)[C@H]32 | 77.3% | 61.4% | 42% | 20.3% | 26.1% | 0.866% (active) | -8.78% (active) | -39.3% (active)
COc1cccc2c1C(=O)c1c(O)c3c(c(O)c1C2=O)C[C@@](O)(C(=O)CO)C[C@@H]3O[C@H]1C[C@H](N)[C@@H](O)[C@H](C)O1 | 4.43% (active) | -39% (active) | -77.6% (active) | 0.619% (active) | 4.48% (active) | 5.25% (active) | -22.8% (active) | 1.25% (active)
CCCCCCCCCCN=C(N)N=C(N)N | 29.4% | 15.6% | 37.7% | 58.5% | 32.9% | 41.9% | 49.5% | 28.5%
O=C(N/N=C/c1ccc(F)cc1)c1ccccc1Nc1cccc(C(F)(F)F)c1 | 88.2% | 105% | 100% | 96% | 106% | 111% | 107% | 91.4%
Cc1c2c(cc[n+]1Cc1ccccc1)c1ccc(OCc3ccccc3)cc1n2Cc1ccccc1 | -4.02% (active) | -90.4% (active) | -93.8% (active) | -88.1% (active) | -23.1% (active) | -95.6% (active) | -81.8% (active) | -98.4% (active)
COc1ccc(-c2nc(N/N=C/c3cccc(O)c3)nc(N3CCOCC3)c2C#N)cc1 | 72% | 84.6% | 97.7% | 58.9% | 61.7% | 59.1% | 108% | 72.2%
C=C(C)[C@@H]1CC[C@]2(C(=O)N3CCN(C)CC3)CC[C@]3(C)[C@H](CC[C@@H]4[C@@]5(C)CCC(=O)C(C)(C)[C@@H]5CC[C@]43C)[C@@H]12 | 65.3% | 96.8% | 92% | 73.5% | 59.2% | 31.2% | 82.1% | 80.6%
Clc1cc(Cl)cc(N2N=C(c3cccc(Nc4ccncc4)c3)CC2c2ccccc2)c1 (stereo not given) | 77.7% | 78.2% | -38.9% (active) | -68.6% (active) | -11% (active) | 38.7% | -58.8% (active) | -8.16% (active)
CN(C)C(C(N)=O)c1ccc(Cl)cc1 (stereo not given) | 102% | 100% | 101% | 104% | 106% | 94.9% | 102% | 102%
CC(C)NC(=O)N1C(=O)CCC1NNC(=O)c1ccc([N+](=O)[O-])cc1 (stereo not given) | 94.9% | 102% | 98.6% | 112% | 97.8% | 95.7% | 98.6% | 102%
O=C(CN1CCOCC1)Nc1ccc2ncnc(Nc3ccc(Oc4cccc(C(F)(F)F)c4)c(Cl)c3)c2c1 | 19.5% | 70.1% | 65.5% | 82.2% | 34.2% | 45.1% | 87.1% | 74.2%
O=S(=O)(O)c1cc(O)c2c(N=Nc3ccc(Nc4ccccc4)c4c(S(=O)(=O)O)cccc34)cc(S(=O)(=O)O)cc2c1 | 100% | 100% | 115% | 103% | 105% | 105% | 102% | 101%
CN1CCN(c2ccc(NC3=C(Cl)C(=O)c4ncccc4C3=O)cc2C#N)CC1 | -33.3% (active) | 96.3% | -92.9% (active) | -75.3% (active) | -59.9% (active) | -56.7% (active) | 96.7% | 105%
O=C(CN1CCOCC1)Nc1ccc2ncnc(Nc3ccc(Oc4cccc(F)c4)c(Cl)c3)c2c1 | 23.9% | 86.2% | 85.4% | 100% | 71.1% | 73.5% | 101% | 90.1%
Cn1c(COC(=O)NCCc2ccccn2)nc2c(N3CCOCC3)nc(Cl)nc21 | -2.17% (active) | 2.36% (active) | -83.3% (active) | -86.2% (active) | -43.5% (active) | -69.8% (active) | 37.5% | 44.3%
Cc1ccc(S(=O)(=O)Nc2ccc(Cl)cc2)cc1 | 106% | 106% | 101% | 105% | 93.7% | 97.4% | 104% | 105%
CCSc1ccc2c(c1)N(CCCN1CCN(C)CC1)c1ccccc1S2 | 47% | 73.2% | -15.1% (active) | 45.5% | 20.5% | 21.9% | 13.4% | 4.74% (active)
COC(=O)N[C@H]1CCc2cc(OC)c(OC)c(OC)c2-c2ccc(SC)c(=O)cc21 | 50.2% | -4.09% (active) | -29.5% (active) | 16.9% | 14.7% | 5.32% (active) | 6.51% (active) | 1.21% (active)
O=C1/C(=C\c2cn(Cc3ccccc3)c3ccc(Br)cc23)c2ccccc2N1c1c(Cl)cccc1Cl | 94.5% | 106% | 105% | 108% | 96.7% | 94.7% | 106% | 104%
COc1ccc(/C(C)=N/NC(=O)CSc2nc3ccccc3c(=O)n2Cc2ccc(S(N)(=O)=O)cc2)c(OC)c1 | 95.6% | 104% | 102% | 102% | 90.7% | 102% | 115% | 102%
Cc1c(C2=CCCCC2)c2ccccn2c1C(=O)c1cccc(S(=O)(=O)N2CCOCC2)c1 | 79.3% | 54.8% | 62.5% | 98.2% | 93.4% | 43% | 82.2% | 72.3%
CC(C)(C)OC(=O)N1CCN(c2ccc(N)cc2)C(=O)C1 | 106% | 116% | 106% | 109% | 91.9% | 99.9% | 102% | 108%
COC(=O)C(c1ccccc1)C(CC(=O)c1ccccc1)c1ccccc1 (stereo not given) | 76.2% | 108% | 88.8% | 104% | 99.5% | 88.8% | 96.1% | 91.5%
Cc1nc2sc(C(=O)Nc3cccc(Br)c3)c(N)c2cc1C(=O)c1ccc(C(F)(F)F)cc1 | 95.1% | 95.7% | 87.9% | 72.2% | 70% | 56.1% | 86.9% | 84.8%
O=C(CNCCO)Nc1ccc2ncnc(Nc3ccc(OCc4cccc(F)c4)c(Cl)c3)c2c1 | 45.2% | 80.5% | 96.8% | 106% | 82.5% | 64.3% | 97% | 87%
CC1CCN(C(=O)OCc2nc3nc(Cl)nc(N4CCOCC4)c3[nH]2)CC1 | -61.6% (active) | -66% (active) | -76.5% (active) | -55.6% (active) | -18.9% (active) | -74.1% (active) | 2.05% (active) | 9.43% (active)
COc1ccc(C2CC(c3cccc(Nc4ccncc4)c3)=NN2c2ccccc2)cc1 (stereo not given) | 68.9% | -16.1% (active) | -57% (active) | -72.2% (active) | 8.74% (active) | 1.38% (active) | -52.5% (active) | -18.1% (active)
COc1cc2nc(-c3ccc(C(F)(F)F)cc3)cc(OCCN3CCC(O)CC3)c2cc1OC | 74.9% | 52.3% | 94.4% | 91.8% | 93.1% | 55.3% | 77.9% | 86.8%
COc1ccc(-c2cnnc3c(-c4cccc(C(F)(F)F)c4)cnn23)cc1 | 48.9% | -34.9% (active) | 47.2% | 79.3% | 73.9% | 2.24% (active) | 81.5% | 82.6%

From PubChem BioAssay (NCI)
